The panel holds about 83,000 compounds, 20% with a hit somewhere; the sample as a whole holds those more often.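 For each line, cells grew in 96-well plates with the test compound present at a single concentration for 48 hours.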 Unmarked numbers belong to inactive results. How the source made its calls: active means growth percent below 10; inactive means the rest.
Test system: SW-620 colon
Assay: NCI-60 one-dose screen, 48 h (100 = growth as untreated, 0 = no growth, -100 = all killed)
Conditions: 10 µM

Compound	growth [%]
CC/C(=C(\c1ccc(O)cc1)c1ccc(OCCN(C)C(=O)COCCNC(=O)Cc2ccc3c(c2)CN([C@@H]2CCC(=O)NC2=O)C3=O)cc1)c1ccccc1	23.8
CC/C(=C(\c1ccc(O)cc1)c1ccc(OCCN(C)C(=O)CCOCCNC(=O)c2ccc3c(c2)CN([C@@H]2CCC(=O)NC2=O)C3=O)cc1)c1ccccc1	83.6
CC/C(=C(/c1ccc(O)cc1)c1ccc(OCCN(C)C(=O)CCOCCNC(=O)Cc2ccc3c(c2)CN([C@@H]2CCC(=O)NC2=O)C3=O)cc1)c1ccccc1	36
CC/C(=C(/c1ccc(O)cc1)c1ccc(OCCN(C)C(=O)COCCOCCNC(=O)c2ccc3c(c2)CN([C@@H]2CCC(=O)NC2=O)C3=O)cc1)c1ccccc1	60.6
CC/C(=C(\c1ccc(O)cc1)c1ccc(OCCNC)cc1)c1ccccc1	89.9
CC/C(=C(/c1ccc(O)cc1)c1ccc(OCCN(C)C(=O)COCCOCCNC(=O)Cc2ccc3c(c2)CN([C@@H]2CCC(=O)NC2=O)C3=O)cc1)c1ccccc1	29.6

From PubChem BioAssay (NCI)
